{"source": "PubChem BioAssay AID686978", "about": "(National Center for Advancing Translational Sciences (NCATS), 2013)", "note": "The campaign covered roughly 420,000 compounds. About 64,000 (15%) were called active. Not shown: some 27% with an inconclusive outcome. The call rests on the fitted dose curve; in most records, active means well fitted inhibition curve with a large enough effect; inconclusive means small, poorly fitted or top-dose-only effect; inactive means flat fitted curve, though single readings scatter. Only a sample is shown. On the % scale 0 is the no-effect control and ±100 the full control effect; potency means the concentration at half of the fitted maximal effect.", "data": [{"assay": "qHTS for Inhibitors of human tyrosyl-DNA phosphodiesterase 1 (TDP1): qHTS in cells in absence of CPT; further: nearly all actives have a fitted effect of over 55% in size", "settings": "DT40 Tdp1-/- hTDP1 cells, no CPT, ATP luminescence, 48 h; activity change, negative = growth inhibition: at 46.2 µM (top of the series)", "in_short": "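Chicken DT40 Tdp1-/- cells stably complemented with human TDP1 were seeded at 400 cells/well with DMSO in place of 20 nM camptothecin. After compound pinning, cells grew at least 48 hr at 37 °C; viability read by CellTiter-Glo luminescence.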", "values": [{"smiles": "CCCn1c(=S)[nH]c2ccc(C(F)(F)F)cc21", "activity change, negative = growth inhibition": "-22.6% (inactive)"}, {"smiles": "CCc1ccc(Oc2coc3cc(OC(=O)c4cc5ccccc5oc4=O)ccc3c2=O)cc1", "activity change, negative = growth inhibition": "-9.4% (inactive)"}, {"smiles": "CC(=O)OC(C(=O)NC1CCCCC1)c1ccccc1", "note": "(configuration not stated)", "activity change, negative = growth inhibition": "-1.29% (inactive)"}, {"smiles": "Cc1ccc(Cl)cc1NC(=O)Cc1ccc(-n2c(C)nc3cccnc32)cc1", "Potency": "23.1 µM (active)"}, {"smiles": "CC(C)(C)c1ccc(C(=O)NCC(c2ccco2)S(=O)(=O)c2ccc(F)cc2)cc1", "note": "(configuration not stated)", "Potency": "20.6 µM (active)"}, {"smiles": "COc1ccc(OC)c(C2C3=C(N=c4s/c(=C\\c5cccc(O)c5)c(=O)n42)c2ccccc2CC3)c1", "note": "(configuration not stated)", "Potency": "25.9 µM (active)"}, {"smiles": "Cc1nc2ccccc2c(=O)n1CCCn1ccnc1", "activity change, negative = growth inhibition": "-13.6% (inactive)"}, {"smiles": "COc1ccc(NS(=O)(=O)c2ccc(N3CCOCC3)c(NC(=O)/C=C/C(=O)O)c2)cc1", "activity change, negative = growth inhibition": "-23.9% (inactive)"}, {"smiles": "COCc1nc2ccccc2n1Cc1ccccc1Br", "Potency": "16.4 µM (active)"}, {"smiles": "CCOCc1nnc(NC(=O)CSc2ccc(C)cc2)s1", "activity change, negative = growth inhibition": "-19.2% (inactive)"}, {"smiles": "COc1ccccc1NC(=O)[C@H](COCc1ccccc1)NC(=O)OC(C)(C)C", "Potency": "18.4 µM (active)"}, {"smiles": "Cc1nn2c(=O)cc(COC(=O)CNC(=O)c3ccc(F)cc3)nc2s1", "activity change, negative = growth inhibition": "-4.36% (inactive)"}, {"smiles": "Cc1cccc(C)c1OCC(O)CN1CCCCC1", "note": "(configuration not stated)", "activity change, negative = growth inhibition": "4.81% (inactive)"}, {"smiles": "COC(=O)CC1=NN(c2ccccc2)C(=O)C1", "activity change, negative = growth inhibition": "1.46% (inactive)"}, {"smiles": "Cc1ccc(C(=O)N2CCN(S(=O)(=O)N3CCOCC3)CC2)cc1", "activity change, negative = growth inhibition": "-0.232% (inactive)"}, {"smiles": "CCOC(=O)c1nnn(CC(=O)Nc2cccc(F)c2)c1C(=O)OCC", "activity change, negative = growth inhibition": "-21.9% (inactive)"}, {"smiles": "Cc1ccc(SCC(=O)Nc2nncs2)cc1", "activity change, negative = growth inhibition": "0.103% (inactive)"}, {"smiles": "O=C(NCc1ccccc1)[C@@H]1CSC2c3ccccc3C(=O)N21", "note": "(some centres not stated)", "activity change, negative = growth inhibition": "1.51% (inactive)"}, {"smiles": "COc1ccc(/C=C(/NC(=O)c2ccccc2)C(=O)Nc2cccc(C(=O)O)c2)cc1", "activity change, negative = growth inhibition": "4.78% (inactive)"}, {"smiles": "CCNC(=S)N1CCC(c2nc3cc(C)c(C)cc3[nH]2)CC1", "activity change, negative = growth inhibition": "-14.5% (inactive)"}, {"smiles": "c1ccc2c(c1)OCC(c1nn3cnnc3s1)O2", "note": "(configuration not stated)", "activity change, negative = growth inhibition": "9.7% (inactive)"}, {"smiles": "Cn1c(S(=O)(=O)O)nc2ccccc21", "activity change, negative = growth inhibition": "21.1% (inactive)"}, {"smiles": "COc1cc(C(=O)NC2CCN(Cc3ccccc3)CC2)cc(Cl)c1OC(C)C", "Potency": "20.6 µM (active)"}, {"smiles": "S=C(NCc1ccco1)NCc1ccccc1Cl", "activity change, negative = growth inhibition": "13.1% (inactive)"}, {"smiles": "OCCN1CCN(c2ncnc3c2ncn3[C@H]2CN(Cc3ccco3)C[C@@H](CO)O2)CC1", "activity change, negative = growth inhibition": "-10.1% (inactive)"}, {"smiles": "COc1ccc(CNC(=O)c2cc(=O)c3c(C)cc(C)cc3o2)cc1", "activity change, negative = growth inhibition": "-23.3% (inactive)"}, {"smiles": "C=CCc1ccccc1OCC(O)CN1CCN(CCO)CC1", "note": "(configuration not stated)", "activity change, negative = growth inhibition": "20.7% (inactive)"}, {"smiles": "Cc1cc(F)ccc1NS(=O)(=O)c1ccc(-n2cccn2)cc1", "Potency": "16.4 µM (active)"}, {"smiles": "COc1ccc(C)cc1S(=O)(=O)NCCc1ccccc1", "activity change, negative = growth inhibition": "-19.9% (inactive)"}, {"smiles": "O=C(COC(=O)c1ccc(F)cc1)NCCCc1ccccc1", "activity change, negative = growth inhibition": "16.5% (inactive)"}, {"smiles": "COc1ccc(C(=O)COC(=O)c2ccc([N+](=O)[O-])s2)cc1OC", "activity change, negative = growth inhibition": "-8.4% (inactive)"}, {"smiles": "CSc1cc(C)n(-c2ccccc2C)c(=S)c1C(C)=O", "activity change, negative = growth inhibition": "-2.36% (inactive)"}]}]}
